HP1b chromo inh: inhibitors of HP1-beta chromodomain binding to methylated histone tails. P83916. AlphaScreen HP1-beta / biotin-H3K9me3 peptide binding. Potency, µM (series often up to 114 µM), inactives show at the top dose activity change, negative = inhibition, actives largely listed as inhibitors. hit rate 0.56% among 390,000. AID 540317; further: potency means the concentration at half of the fitted maximal effect; nearly all actives have a fitted effect of over 70% in size
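AlphaScreen: HP1-beta (50 nM) preformed 30 min with biotin-H3(1-18)K9me3 peptide (50 nM) in PBS pH 7.4, 0.01% Tween-20. Compound added for 30 min at RT, then streptavidin donor/nickel chelate acceptor beads (10 ug/mL) for 30 min.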
BAZ2B block: blocks human BAZ2B; Q9UIF8; AlphaScreen BAZ2B-H3K14Ac peptide displacement; Potency, µM (doses to about 114 µM), for the others: at the top dose activity change, negative = inhibition, most hits filed as inhibitors; hit rate 4.4% among 360,000; further: potency means the concentration at half of the fitted maximal effect; on the % scale 0 is the no-effect control and ±100 the full control effect; nearly all actives have a fitted effect of over 60% in size
Target sequence (Q9UIF8 whole entry, looked up): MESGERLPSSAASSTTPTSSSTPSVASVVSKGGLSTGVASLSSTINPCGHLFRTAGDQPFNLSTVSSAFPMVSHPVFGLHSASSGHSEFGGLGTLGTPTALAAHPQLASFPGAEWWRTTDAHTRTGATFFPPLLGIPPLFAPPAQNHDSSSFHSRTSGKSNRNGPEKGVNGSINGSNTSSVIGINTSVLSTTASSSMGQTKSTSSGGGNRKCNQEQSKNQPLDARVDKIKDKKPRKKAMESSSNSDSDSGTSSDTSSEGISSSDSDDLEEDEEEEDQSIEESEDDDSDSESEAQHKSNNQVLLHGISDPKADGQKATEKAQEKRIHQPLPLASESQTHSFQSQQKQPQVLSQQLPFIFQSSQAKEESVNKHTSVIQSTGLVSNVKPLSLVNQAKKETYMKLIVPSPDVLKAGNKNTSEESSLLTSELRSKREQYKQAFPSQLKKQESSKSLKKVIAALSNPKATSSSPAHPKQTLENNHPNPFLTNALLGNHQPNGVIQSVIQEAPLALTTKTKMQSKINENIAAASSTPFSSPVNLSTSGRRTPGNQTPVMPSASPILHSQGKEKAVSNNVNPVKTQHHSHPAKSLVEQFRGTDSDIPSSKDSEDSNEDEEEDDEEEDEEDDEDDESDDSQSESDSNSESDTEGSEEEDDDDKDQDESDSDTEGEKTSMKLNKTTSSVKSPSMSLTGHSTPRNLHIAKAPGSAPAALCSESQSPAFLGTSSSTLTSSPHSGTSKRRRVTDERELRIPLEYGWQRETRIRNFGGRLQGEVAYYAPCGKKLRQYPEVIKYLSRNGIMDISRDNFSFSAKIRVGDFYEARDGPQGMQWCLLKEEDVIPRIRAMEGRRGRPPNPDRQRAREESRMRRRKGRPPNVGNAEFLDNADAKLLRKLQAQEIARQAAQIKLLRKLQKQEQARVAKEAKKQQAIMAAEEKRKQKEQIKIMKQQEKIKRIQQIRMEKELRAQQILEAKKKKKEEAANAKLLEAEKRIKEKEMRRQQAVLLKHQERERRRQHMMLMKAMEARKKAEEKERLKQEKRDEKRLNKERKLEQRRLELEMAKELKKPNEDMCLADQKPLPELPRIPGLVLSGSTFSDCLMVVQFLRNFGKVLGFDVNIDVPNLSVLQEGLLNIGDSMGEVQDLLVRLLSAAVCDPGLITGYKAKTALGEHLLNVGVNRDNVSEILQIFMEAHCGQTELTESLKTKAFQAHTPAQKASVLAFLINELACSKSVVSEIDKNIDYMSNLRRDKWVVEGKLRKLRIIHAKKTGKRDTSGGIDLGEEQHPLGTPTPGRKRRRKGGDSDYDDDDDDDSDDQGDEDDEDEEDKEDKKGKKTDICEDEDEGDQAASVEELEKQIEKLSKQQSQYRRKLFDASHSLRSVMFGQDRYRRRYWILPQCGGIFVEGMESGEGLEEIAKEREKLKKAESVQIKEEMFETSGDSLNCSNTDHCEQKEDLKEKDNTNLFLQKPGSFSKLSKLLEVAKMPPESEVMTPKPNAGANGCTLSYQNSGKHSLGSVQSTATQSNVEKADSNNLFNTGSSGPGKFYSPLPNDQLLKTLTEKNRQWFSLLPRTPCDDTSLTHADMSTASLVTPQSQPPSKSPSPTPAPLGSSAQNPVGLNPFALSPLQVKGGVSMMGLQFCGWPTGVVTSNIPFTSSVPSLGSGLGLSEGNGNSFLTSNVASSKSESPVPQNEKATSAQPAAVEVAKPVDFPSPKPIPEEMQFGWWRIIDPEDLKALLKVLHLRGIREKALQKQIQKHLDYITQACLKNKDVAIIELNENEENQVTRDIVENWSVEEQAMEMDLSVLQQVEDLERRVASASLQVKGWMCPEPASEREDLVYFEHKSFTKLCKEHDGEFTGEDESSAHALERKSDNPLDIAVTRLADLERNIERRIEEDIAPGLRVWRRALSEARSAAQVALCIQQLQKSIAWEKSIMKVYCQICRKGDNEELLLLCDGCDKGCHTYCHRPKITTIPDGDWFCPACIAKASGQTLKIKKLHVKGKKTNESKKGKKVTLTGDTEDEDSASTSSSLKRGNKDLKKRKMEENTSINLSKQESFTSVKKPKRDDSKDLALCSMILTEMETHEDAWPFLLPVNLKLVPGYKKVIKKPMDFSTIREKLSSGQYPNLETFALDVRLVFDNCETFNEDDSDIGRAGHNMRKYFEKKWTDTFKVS
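Protein-peptide AlphaScreen: BAZ2B 50 nM, b-H3K14Ac 50 nM, 1x PBS pH 7.4 + 0.01% Tween-20. Preincubation 30 min RT; cpd 30 min RT (top 110 uM); beads 20 min RT, light-protected.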
JMJD2A Tudor: JMJD2A Tudor domain (human) inhibition; hit rate 4.4% among 390,000; Potency, µM (doses to about 114 µM), inactives show at the top dose activity change, negative = inhibition, most hits filed as inhibitors; AlphaScreen JMJD2A-Tudor / H3K4me3 peptide binding; further: potency means the concentration at half of the fitted maximal effect; on the % scale 0 is the no-effect control and ±100 the full control effect; nearly all actives have a fitted effect of over 50% in size
PLK1 PBD inh: inhibitors of human PLK1 polo-box domain binding | Plk1 PBD binding of FITC phosphopeptide, fluorescence polarization | Potency, µM, for inactives: max response, negative = inhibition, most hits filed as inhibitors | hit rate 2.8% among 360,000; further: potency means the concentration at half of the fitted maximal effect; series mostly up to about 57 µM; on the % scale 0 is the no-effect control and ±100 the full control effect; nearly all actives have a fitted effect of over 65% in size
PI5P4K alpha inh: blocks human PI5P4K alpha kinase activity; max response, %; P48426; hit rate 1.2% among 330,000; AID 652105; PI5P4Kalpha enzyme, ADP-Glo luminescence, 60 min; active compounds read low; active means max response of -50% or lower; inconclusive means between -30% and -50%; inactive means -30% or higher; further: value at the top dose of about 77 µM; on the % scale 0 is the no-effect control and ±100 the full control effect
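Quantitative HTS of the MLSMR library against PI5P4Kalpha with substrate. ATP added last at 5 microM final; room temperature, 60 minutes. Remaining ATP depleted, ADP converted and read as luminescence.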
GCN5L2 inh: GCN5L2 (KAT2A) acetyltransferase inhibition. Q92830. GCN5L2 HAT assay, ThioGlo1 CoA-SH fluorescence. Potency, µM (top dose mostly 58.9 µM), inactives show at the highest dose activity change, negative = inhibition, actives largely listed as inhibitors. hit rate 0.21% among 390,000. AID 504327; further: potency means the concentration at half of the fitted maximal effect; on the % scale 0 is the no-effect control and ±100 the full control effect
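GCN5L2 (20 nM) in 50mM HEPES pH 7.5, 0.1mM EDTA, 0.01% Tween-20 preincubated 15 min with compounds at room temperature. Reaction started with H3(1-25) 75uM, acetyl-CoA 70uM, ThioGlo1 50uM; CoA-thiol fluorescence (Ex340/Em540) read at 0 and 20 min.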
Starred values were filed as active, the others as inactive; ? = inconclusive; · = not tested or not shown; [ ] = remark or other dose. In the library only some 7% were active in any assay of this set; here they are far more common. Unless noted, the call rests on the fitted dose curve; in most records, active means well fitted curve in the direction sought with a large enough effect; inconclusive means small, poorly fitted or top-dose-only effect, or another doubt; inactive means no such curve, though single readings can be large; an effect the other way counts as inactive or inconclusive.

SMILES | HP1b chromo inh | BAZ2B block | JMJD2A Tudor | PLK1 PBD inh | PI5P4K alpha inh | GCN5L2 inh
O=S(=O)(Nc1nc2ccccc2nc1NCC1CCCO1)c1cccc(Cl)c1 (configuration not stated) | 25% | -4% | 1% | -4% | 2 | -4%
Cc1nc2ccc(S(=O)(=O)NC(C(=O)N3CCCC3)C(C)C)cc2s1 (configuration not stated) | 6% | 10% | ? | 30µM* | -5 | 0%
COc1ccc(NC(C)=O)cc1NC(=O)c1cccc(S(=O)(=O)N2CCc3ccccc32)c1 | 21% | -26% | -29% | 2% | -2 | -3%
CCOc1cc(C)nc(NCCc2ccc(OC)c(OC)c2)n1 | 24% | -5% | -24% | 2% | · | 3%
CC1=NN(c2ccc(C)cc2C)C(=O)C1C(c1ccccc1O)C1C(=O)N(c2ccc(C)cc2C)N=C1C (configuration not stated) | 4% | -10% | -24% | ? | -10 | -6%
Cc1ccc(S(=O)(=O)NN2C(=O)/C(=C/c3ccc(F)cc3)SC2=S)cc1 | 12% | -27% | -19% | ? | ? | -22%
CCOC(=O)c1cnc2ccc(C(=O)OC)cc2c1Nc1cccc(C(=O)O)c1 | 42% | -12% | 11% | 6% | -9 | -6%
COc1ccccc1-c1nc(S(=O)(=O)c2ccccc2)c(N2CCC(C)CC2)o1 | 5% | -23% | -19% | · | · | 4%
COc1ccc(C(c2c(C)[nH][nH]c2=O)c2c(C)[nH][nH]c2=O)cc1Br | 13% | -6% | -20% | 24µM* | 0 | -8%
COc1ccccc1NC(=O)Cn1c(=O)n(CCCCCC(=O)NCc2ccccc2)c(=O)c2sccc21 | 21% | -2% | -9% | · | · | -2%
Cc1oc(-c2ccc(F)cc2)cc1-c1nn2c(-c3ccoc3C)nnc2s1 | ? | 35µM* | 89µM* | ? | -74* | -18%
O=C(Nc1ccc(N2CCCCC2)cc1)c1ccc(F)cc1F | 7% | -6% | -16% | -8% | -10 | -2%
C=CCNC(=O)c1ccccc1NC(=O)C1CCN(S(=O)(=O)c2ccc(SC)cc2)CC1 | -3% | 50µM* | -7% | -5% | -8 | -26%
Cc1cc(O)c(C(=O)/C=C/c2ccccc2O)c(=O)o1 | 2% | ? | ? | 21µM* | -6 | 0%
CCSC1=N/C(=C\C=C2/Oc3ccccc3N2CC)C(=O)S1 | ? | 32µM* | 35µM* | 48% | -1 | 0%
COc1ccc(S(=O)(=O)N2CCN(Cc3nc4ccc(C)cc4o3)CC2)cc1OC | 1% | -9% | -20% | · | · | 4%
CCOc1ccc(S(=O)(=O)O)c2cccnc12 | · | · | · | · | · | -24%
COc1ccccc1C#Cc1cnc2c(c1)C(=O)N([C@H](C)CO)C[C@H](C)[C@@H](CN(C)S(=O)(=O)c1cn(C)cn1)O2 | · | · | · | -17% | -3 | ·
Cc1ccc(-c2cc(C(=O)N3CCCC(C(F)(F)F)C3)c3ccccc3n2)o1 (configuration not stated) | 30% | -3% | -9% | -12% | 1 | ?
COc1ccc2c(c1)c(=O)oc1cc(OCC(=O)NC3CCCCC3)ccc12 | ? | 79µM* | 40µM* | -25% | · | -16%
Cc1ccc(S(=O)(=O)N2[C@@H](c3ccc4c(c3)OCO4)C(C(=O)O)=C[C@H]2CC2CCCC2)cc1 | 16% | · | -18% | ? | -3 | -3%
CCN(CC)CCNc1ncnc2c1sc1nc(N3CCCC3)c3c(c12)CC(C)(C)OC3 | ? | 45µM* | ? | -6% | 35 | -1%
O=C(NOC(=O)c1ccccc1)c1ccccc1 | 36% | 2% | -19% | -4% | 5 | 35µM*
Cc1ccccc1N=Nc1c(C)[nH]n(C(N)=S)c1=O | ? | -1% | ? | ? | -25 | -4%
O=c1[nH]cnc2c1ncn2-c1ccc(N(CCO)CCO)cc1 | 29% | · | -11% | -1% | 0 | ·
SMILES | HP1b chromo inh | BAZ2B block | JMJD2A Tudor | PLK1 PBD inh | PI5P4K alpha inh | GCN5L2 inh
Cc1nc(S/C(=C/c2ccc(-c3ccc(C(=O)O)cc3)o2)C(=O)O)n[nH]1 | ? | 10µM* | 20µM* | -11% | -70* | ?
CCn1c2ccccc2c2cc(/C=N/n3c(-c4cc(C)[nH]n4)n[nH]c3=S)ccc21 | -7% | -34% | ? | -27% | -60* | -20%
Fc1ccccc1Cn1nnc2c(-n3ccnc3)ncnc21 | -11% | 2% | 56µM* | 24µM* | -1 | 1%
CCCCOc1ccc(CNC(=O)CN2C(=O)CCn3nc(-c4cn(C)c5ccccc45)cc32)cc1 | 11%[57 µM] | -3% | -18% | · | · | -4%
C#CCOCCOCCOCCNc1nc(N2CCN(C(=O)C([C@@H](C)CC)n3cc(C(N)Cc4ccc(O)cc4)nn3)CC2)nc(N2CCN(C(=O)[C@H](CCC(=O)O)n3cc(C(N)CO)nn3)CC2)n1 (some centres not stated) | 22% | 50µM* | 56µM* | -1% | 0 | -1%
COc1cc([N+](=O)[O-])cc(/C=N/NC(=O)Cn2nccc2C)c1O | -11% | 45µM* | -33%[11.4 µM] | 27µM* | ? | -1%
CC1=C(C#N)C(C)C2=C(CC(C)(C)CC2=O)N1 (configuration not stated) | -2% | -20% | 3%[11.4 µM] | 30µM* | -3 | -24%
CC12CCC(C3NC(=S)NN=C31)C2(C)C (configuration not stated) | 14%[57 µM] | · | -16% | -3% | -1 | ·
CC(C)(O)CN(C(=O)c1ccccc1)C1CCCCC1 | 20% | · | -1% | 3% | -3 | ·
CC(=O)NC(c1ccc(Cl)cc1)c1ccc2cccnc2c1O (configuration not stated) | 38% | · | ? | -13% | 1 | ·
O=C(/C=C/c1ccc([N+](=O)[O-])cc1)c1ccco1 | 16% | 3% | -18% | -5% | -2 | -3%
COc1ccccc1-c1nc(SCC(=O)c2ccc(Cl)cc2)n[nH]1 | 15% | -9% | -15% | · | · | -1%
Cc1ccc(S(=O)(=O)Nc2nc(C)c(NC(=O)OCCCl)s2)cc1 | -5% | ? | -33% | -14% | 1 | -10%
C#CCOCCOCCOCCNc1nc(N2CCN(C(=O)CCCCCCCCCCNC(=O)[C@H](CCCCN)n3cc(C)nn3)CC2)nc(N2CCN(C(=O)CCCCCCCCCCNC(=O)[C@@H]([C@H](C)O)n3cc(C)nn3)CC2)n1 | -22% | -37% | 56µM* | -7% | ? | -4%
COC(=O)CNC(=O)C(Cc1c[nH]c2ccccc12)NC(=O)OC(C)(C)C (configuration not stated) | 21% | 0% | 15% | -1% | 2 | -8%

Screening data as filed in PubChem.
